# Assay results as given in PubChem BioAssay AID504467 (National Center for Advancing Translational Sciences (NCATS), 2011).
# The campaign covered roughly 330,000 compounds. About 7,700 (2.3%) were called active. Not shown: some 26% with an inconclusive outcome. The full list was thinned out, with actives kept by preference. A number with no mark means an inactive call. Calls come from the whole dose curve; as a rule, active = well fitted inhibition curve with a large enough effect; inconclusive = small, poorly fitted or top-dose-only effect, or effect the other way; inactive = flat fitted curve, though single readings scatter.
# Test: qHTS screen for small molecules that inhibit ELG1-dependent DNA repair in human embryonic kidney (HEK293T) cells expressing luciferase-tagged ELG1; note: nearly all actives have a fitted effect of over 55% in size
# Settings: HEK293T ELG1-luciferase reporter, luminescence, 16 h, DNA damage induced by 5-fluorouridine; series mostly up to 46.1 µM; activity change, negative = inhibition: at the top concentration
# Description: NIH Molecular Libraries Probe Production Network [MLPCN] NIH Chemical Genomics Center [NCGC] MLPCN Grant: 1 R03 MH092164-01 Assay Provider: Kyungjae Myung, NHGRI, NIH Keywords: MLPCN, qHTS, NCGC, genotoxicity, cancer Assay Overview: Cancer cells divide rapidly compared to normal cells in the body. During cell division, cancer cells need to duplicate their genome by DNA replication. The failure of genome duplication leads to cancer cells' death. Therefore, inhibitors of DNA replication could specifically kill cancer cells. Based on this concept, many chemotherapeutic agents were developed and have been used to treat cancer patients. However, there are a limited number of agents available in the clinical setting, and some of those that do exist have low efficacy and severe side effects. Therefore, if we can find the compounds that effectively block DNA replication either by directly damaging DNA or by inhibiting other cellular mechanisms, the options for cancer treatment will be broadened. With this in mind, we developed a quantitative high-throughput ELG1-luciferase reporter gene assay. Small molecules that specifically block ELG1 function in response to DNA damage can be identified by monitoring the suppression of luciferase activity. Since ELG1 defines a pathway for repairing DNA damage, agents blocking ELG1 function can be used to sensitize cancer cells to chemotherapeutic agents whose mechanism of action involves the induction of DNA damage.
# Assay Protocol Summary: For genotoxicity screening, 2,000 cells in 4 uL/well were dispensed into white, solid-bottom 1536-well plates using a solenoid-based dispenser. Following transfer of 1 uL 5-Fluorouridine and 23 nL compound or DMSO vehicle by a pin tool, the plates were incubated 16 hr at 37 °C and 5% CO2. 5 ul ONE-Glo (Promega) was then added to each plate and following a 30 min incubation at room temperature, luciferase activity was quantified on a ViewLux CCD-based plate reader.
# % is set by controls: 0 for no effect and ±100 for the full control effect; potency is the fitted concentration of half-maximal effect.
SMILES,"activity change, negative = inhibition [%]",Potency
CCOC(=O)[C@H]1[C@H]2COc3cc(OC)ccc3[C@@H]2N2C(=O)CN(Cc3ccc(Cl)cc3)C(=O)[C@@]12C,-4.83,–
CCN(c1ccccc1)S(=O)(=O)c1cc(C(=O)NCc2ccccn2)ccc1C,-4.44,–
O=C(c1ccccc1)N1N=C(c2ccccc2O)CC1c1ccc(Br)cc1 (centres undefined),-16.7,–
CCn1cc(C(=O)N/N=C(/C)c2ccc(F)cc2)c(=O)c2cc(F)c(N3CCCC3)cc21,-10.6,–
Cc1cccc(C(=O)NCC(=O)OCC(=O)N2CC3(C)CC2CC(C)(C)C3)c1 (centres undefined),6.11,–
Cn1c(SCC(=O)N2CCCc3ccccc32)nc2ccccc2c1=O,–,16.4 µM (active)
Cc1ccc(N(Cc2ccccc2O)C(=O)c2ccccc2F)cc1,-6.48,–
CCN(CC)c1ccc(NC(=O)c2ccc(=O)[nH]c2)cc1S(=O)(=O)Nc1ccc(OC)cc1,6.95,–
CC(Sc1nnc(-c2ccccc2F)n1C1CC1)C(N)=O (centres undefined),2.76,–
O=C1CCN(Cc2ccccc2)CCN1[C@H](CSc1ccccc1)c1ccccc1,26.6,–
Cc1cc(C(=O)OC(C)C(=O)Nc2cccc(S(=O)(=O)N3CCOCC3)c2)c(C)o1 (centres undefined),-16.8,–
O=C(NNc1c2ccccc2nc2ccccc12)c1cc2ccccc2cc1O,–,13 µM (active)
COc1cccc(C(=O)Nc2ccc(N3CCN(C(=O)c4ccco4)CC3)cc2)c1,–,13 µM (active)
Cc1cccc(N2C(=O)N3[C@H](c4ccc(F)cc4)[C@@H]4C(=O)N(C5CCCCC5)C(=O)[C@@H]4[C@]3(Cc3ccccc3)C2=O)c1,-2.6,–
COc1ccccc1-c1nn(Cc2ccccc2)cc1C(=O)N1CCN(c2ncccn2)CC1,-22.5,–
COc1cc(C2CC(=O)Oc3cc(OC)c(OC)c(OC)c32)cc(OC)c1OC (centres undefined),17.8,–
Cc1ccccc1Nc1nc(N)nc(COC(=O)CCC(=O)c2ccc(F)cc2)n1,16.3,–
Cc1ccccc1NC(=O)NC1(C(=O)N2CCCC2)CCCCC1,-5.66,–
CC(=O)N1CCSc2ccc(S(=O)(=O)N3CCC(C)CC3)cc21,2.5,–
CC(CNC(=O)Cn1cnc2c(OCc3ccccc3)ncnc21)c1ccccc1 (centres undefined),-6.48,–
COc1ccc(Nc2ncnc3sc(-c4ccccc4)cc23)c(OC)c1,-10.3,–
O=C(OCC(=O)N1CCCCCC1)c1ccc(Cl)nc1,0.267,–
CC1CCCCN1S(=O)(=O)CCNC(=O)c1ccccc1 (centres undefined),10.3,–
CCn1c(SCC(=O)Nc2ccc(C)cc2)nc2nc3c(cc2c1=O)CCCC3,–,18.4 µM (active)

SMILES,"activity change, negative = inhibition [%]",Potency
COc1cccc(/C=N/Nc2ncc(C(F)(F)F)cc2Cl)c1O,15.3,–
CC1C(=O)N(Cc2ccccc2)c2ccccc2N1C(=O)c1ccccc1 (centres undefined),–,25.9 µM (active)
CCN(C(=O)COC(=O)/C=C/c1nc2ccccc2s1)C1CCS(=O)(=O)C1 (centres undefined),–,9.2 µM (active)
Cc1nc2cc(C(F)(F)F)ccc2n1CCNc1nc(-c2cc(Cl)c(N)c(Cl)c2)cs1,-16,–
Cc1c(NC(=O)CSc2nnc(-c3cccnc3)n2N)c(=O)n(-c2ccccc2)n1C,8.36,–
Cc1ccc(C(=O)OCC(=O)N2CC(C)CC(C)C2)cc1S(=O)(=O)N1CCCCC1 (centres undefined),-2.94,–
CCOC(=O)CN(Cc1ccc(OC)c(OC)c1)S(=O)(=O)c1ccc(OC)cc1,3.12,–
COc1ccc(Nc2cc(C)nc(-n3nc(C)cc3C)n2)cc1,9.95,–
CCOc1ccc(NC(=O)c2cccc3c2C(=O)N(CC2CCCO2)C3)cc1 (centres undefined),20.6,–
CSCCC(NS(=O)(=O)c1ccc(C)cc1)C(=O)NCCc1c[nH]c2ccccc12 (centres undefined),-7.72,–
Cn1cc(C(=O)c2ccc(Cl)cc2Cl)cc1C(=O)NN,0.667,–
O=C(N[C@@H]1C/C=C\C[C@@H](CC(=O)N(CCO)Cc2ccccc2)C(=O)N[C@H](Cc2ccccc2)COC1=O)OCC1c2ccccc2-c2ccccc21,6.07,–
Cc1ccc(Nc2nc(N)nc(CN3CCN(Cc4ccccc4)CC3)n2)cc1Cl,-19.9,–
COc1cc(-c2noc(C3CCCN(S(=O)(=O)c4cccc(Cl)c4)C3)n2)cc(OC)c1OC (centres undefined),–,20.6 µM (active)
COc1ccc(CNC(=O)/C(C#N)=C/c2cccc(OC)c2OC)cc1,-0.822,–
COc1ccc(N2CCN(c3ccc([N+](=O)[O-])cc3Cl)CC2)cc1,-2.92,–
CNC(=O)c1ccsc1NC(=O)c1ccc(S(=O)(=O)N2CCc3ccccc32)cc1,–,18.4 µM (active)
COc1ccc(-c2c(C#Cc3ccsc3)c3cc(-c4ccc(CN5CCOCC5)cc4)ccc3n2C)cc1,15.4,–
CCn1nc(C)c(NC(=O)/C=C/c2ccc(OC)c(COc3ccc(Br)cc3)c2)c1C,–,6.51 µM (active)
CCOC(=O)N1CCN(CC(=O)Nc2cc(C)nn2-c2nc3ccccc3s2)CC1,–,10.3 µM (active)
COc1ccc(C(=O)NC2CCN(C(=S)NCCc3ccccc3)CC2)cc1,-4.86,–
Nc1nnc(SCC(=O)Nc2ccc3nc(SCC(=O)Nc4ccccc4)sc3c2)s1,–,1.84 µM (active)
O=C1NCC(=O)N(Cc2ccccc2)/C1=C/c1ccccc1,7.15,–
CN(C)S(=O)(=O)c1ccc(N2CCCC2)c(C(=O)Nc2ccc(Br)cc2F)c1,-7.6,–

SMILES,"activity change, negative = inhibition [%]",Potency
CCN(CC(=O)Nc1cc(Cl)ccc1C)C(=O)CSCc1ccccc1,0.543,–
Cc1cc(-c2ccccc2)n2nc(C)c(-c3ccccc3)c2n1,29.7,–
O=C(CSc1ccccn1)N1CCN(S(=O)(=O)c2ccc(Cl)cc2)CC1,2.63,–
CCOc1ccc(N(CC(=O)Nc2cccc(OC)c2)S(C)(=O)=O)cc1,15.1,–
C=CCn1c(CSc2nc3ccccc3s2)nnc1SCC(=O)NCc1ccco1,4.59,–
Cc1c2cnn(CC(=O)NCc3ccccn3)c(=O)c2c(C)n1Cc1ccc(Cl)cc1,-19.6,–
O=C(C1CCC(=O)N(C2CC2)C1)N1CCN(c2ccc(Cl)cc2)CC1 (centres undefined),-8.35,–
N#CC1=C(N)Oc2c(ccc3cccnc23)C1c1ccncc1 (centres undefined),–,9.2 µM (active)
COc1ccc(Cl)cc1NC(=O)CN(C)C(=O)c1ccc2n[nH]nc2c1,14.2,–
Cc1nc2ccccc2c(=O)n1-c1ccc(F)c(NC(=O)c2cccs2)c1,-29.9,–
COc1ccc2[nH]c(=O)c(CN(Cc3nnnn3CCc3ccccc3)CC3CCCO3)cc2c1 (centres undefined),-2.53,–
Cc1ccc(S(=O)(=O)N2CCC(C(=O)OCC(=O)N(C)c3ccccc3)CC2)cc1C,-24.6,–
CCN(CC)C(=O)[C@H]1C[C@H](CC(=O)NCC23CC4CC(CC(C4)C2)C3)C(=O)N2CCc3c([nH]c4cc(CCC(=O)N(C)C)ccc34)[C@]12C,-9.18,–
Cc1cc(NC(=O)CCN2CCN(Cc3ccccc3)CC2)ccc1Br,-19.6,–
Cc1cccc(NC(=O)c2ccc(S(=O)(=O)N(C)c3ccccc3)cc2)n1,–,23.1 µM (active)
CN(C)C(=O)CCc1ccc2c3c([nH]c2c1)[C@]1(C)[C@@H](C(=O)N2CCCCC2)C[C@H](CC(=O)NCCC2=CCCCC2)C(=O)N1CC3,1.15,–
CCOc1ccc(NC(=O)CCC(=O)N/N=C/c2ccc([N+](=O)[O-])s2)cc1,-21.4,–
CCN(CC)CCN1C(=O)C2C(C(=O)Nc3ccc(Br)cc3)C3C=CC2(O3)C1C(=O)NC1CCCCC1 (centres undefined),24.9,–
CCCc1ccc(-c2c(C)sc(NC(=O)c3ccnn3C)c2C#N)cc1,–,18.4 µM (active)
CC(C)CC1NC(=O)c2cc(Cl)ccc2-n2c1nc1ccccc1c2=O (centres undefined),8.05,–
CC(NC(=O)c1ccccc1F)c1cccc2ccccc12 (centres undefined),18.6,–
CC1(C)Cc2cccc(OCC(=O)NCc3ccccc3)c2O1,16.1,–
COc1ccccc1C(CNC(=O)c1ccc(C)c(S(=O)(=O)N2CCCCC2)c1)N(C)C (centres undefined),7.46,–
CCCNS(=O)(=O)c1ccc(CCC(=O)N2CCCC2)cc1,-1.71,–

SMILES,"activity change, negative = inhibition [%]",Potency
CCN(CC(=O)Nc1cc(Cl)ccc1C)C(=O)Cn1c(=O)cnc2ccccc21,-0.672,–
COc1ccc(/C=C2\CCCC3C2=NN(C(=O)c2scnc2C)C3c2ccc(OC)cc2)cc1 (centres undefined),–,18.4 µM (active)
CCC/C(C)=N\Nc1nc2c(c(=O)n(C)c(=O)n2C)n1C,-2.43,–
CC(CC(=O)Nc1cc(C(F)(F)F)ccc1Cl)c1ccccc1 (centres undefined),-11.4,–
Cc1ccc2nc(SCC(=O)Nc3cccc4ccccc34)nc(=O)n2c1,12.8,–
CCOC(=O)C1CCN(Cc2ccc(-c3ccccc3)cc2)CC1,1.34,–
O=C(C1CCN(C2CCN(Cc3ccc4cc(F)ccc4n3)CC2)CC1)N1CCCC1,–,13 µM (active)
C=CCC[C@@H](Cc1ccc(F)cc1)C(=O)OC[C@@H](C)NC(=O)[C@H](CC=C)CC(=O)N(CCO)Cc1ccccc1,0,–
CC(C)(O)C#Cc1ccc(CN2CCC(CO)(CCc3ccccc3)CC2)cc1,-8.27,–
Cc1ccc(C(=O)OCC(=O)Nc2ccc(Cl)cn2)cc1S(=O)(=O)N1CCOCC1,11.3,–
O=C(COc1ccccc1F)NNC(=O)c1cc(Br)ccc1Cl,16.7,–
CCOC(=O)[C@H]1[C@H]2COc3ccc(Cl)cc3[C@@H]2N2C(=O)c3cc(C)ccc3NC(=O)[C@@]12C,-23.2,–
C/C=C/c1ccc(OCC(=O)OCC(=O)Nc2c(C)nn(-c3ccccc3)c2C)c(OC)c1,12.9,–
Cc1nnc(N/N=C/C2CC=CCC2)[nH]c1=O (centres undefined),8.5,–
Cc1cc(C(=O)OCC(=O)N2c3ccccc3NC(=O)C2(C)C)c(C)n1-c1ccccc1,–,29.1 µM (active)
O=C(c1ccc(Cl)nc1)N1CCN(S(=O)(=O)c2ccc3c(c2)OCCO3)CC1,-27.2,–
COc1ccc(OC)c(C(=O)CSc2nnc(-c3cccs3)o2)c1,25.4,–
CC(C)COc1ccc(C(=O)NNC(=O)CCC(=O)c2cccs2)cc1,0,–
COc1ccccc1NC(=O)c1cc(Cl)nc2ccccc12,-10.3,–
CCC(=O)Nc1ccc(C(=O)N2CCN(C(=O)c3ccco3)CC2)cc1,-22.8,–
COc1ccc(CCn2c(-c3ccco3)nc3nc4ccccc4nc32)cc1OC,–,4.61 µM (active)
O=C(c1cn(-c2ccccc2)nc1-c1cccnc1)N1CCN(S(=O)(=O)c2ccccc2F)CC1,–,14.6 µM (active)
